Results: the supplement of paper PMC10849652
About 7,900 targets were measured; listed, in parts, are those with a hit and a random draw of the rest. About 0.6% of all pairs of compound and target were hits. Unmarked numbers belong to inactive results.

Legend:
Assay in all cases: log2 fold change, soluble protein after heating vs DMSO (PISA); higher = thermal stabilisation; K562 cells, 10 uM, 30 min; active = over 0.2 and 3.5 SD of the protein, either way, in both replicates (recomputed)
IRAK-1-4 Inhibitor I = compound: C1COCCN1CCN2C3=CC=CC=C3N=C2NC(=O)C4=CC(=CC=C4)[N+](=O)[O-] [IRAK-1-4 Inhibitor I]
How it was run: (§1)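 For each measurement, 10 μM compound was applied for 30 min to K562 cells at 2×10^6 cells/mL. Aliquots were heated for 3 min across 48°C-58°C, pooled, and extracted in PBS with 0.5% NP-40 at 4°C; the supernatant after 21,000xg for 90 min was soluble protein. This was quantified by TMTpro 16plex LC-MS/MS with channel sums equalised, and thermal stability was reported relative to control samples from duplicates, on a log2 fold-change scale.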

ibrutinib = compound: C=CC(=O)N1CCC[C@@H](n2nc(-c3ccc(Oc4ccccc4)cc3)c3c(N)ncnc32)C1 [ibrutinib]
How it was run: as §1

[1] = compound: CC(=O)c1cnc2ccc(-c3cc(Cl)c(O)c(Cl)c3)nc2c1N[C@H]1CC[C@H](CN(C)C)CC1
How it was run: as §1

ralimetinib = compound: CC(C)(C)Cn1c(N)nc2ccc(-c3[nH]c(C(C)(C)C)nc3-c3ccc(F)cc3)nc21 [ralimetinib]
How it was run: as §1

[2] = compound: CC(C)(O)CC(=O)NCCn1ccc2ncnc(Nc3ccc(Oc4cccc(C(F)(F)F)c4)c(Cl)c3)c21
How it was run: as §1

[3] = compound: CC(C)C1=C2N=C(C=C(N2N=C1)NCC3=CC=CC=C3)NCCCCCCN
How it was run: as §1

[4] = compound: CC(C)C[C@@H](C=O)NC(=O)[C@H](CC(C)C)NC(=O)[C@H](CC(C)C)NC(=O)OCc1ccccc1
How it was run: as §1

pinometostat = compound: CC(C)N(C[C@H]1O[C@@H](n2cnc3c(N)ncnc32)[C@H](O)[C@@H]1O)[C@H]1C[C@@H](CCc2nc3cc(C(C)(C)C)ccc3[nH]2)C1 [pinometostat]
How it was run: as §1

[5] = compound: CC1=C(C(CC(=O)N1)C2=CC=C(C=C2)C(F)(F)F)C(=O)NC3=C(C=C4C(=C3)C=NN4)F
How it was run: as §1

[6] = compound: CC1=C(C2=C(C=C1)C(=O)C3=CC=CC=C3N2CCCN)C
How it was run: as §1

[7] = compound: CC1=C(C=C(C=C1)NC(=O)C2=CC(=CC=C2)C(C)(C)C#N)NC3=CC4=C(C=C3)N=CN(C4=O)C
How it was run: as §1

[8] = compound: CC1=C(C=C(C=C1)NC(=O)C2=CC(=CC=C2)N(C)C)NC(=O)C3=CC=C(C=C3)O
How it was run: as §1

[9] = compound: CC1=CC=C(C=C1)SC2=C3C=C(SC3=CN=C2)C(=O)N
How it was run: as §1

[10] = compound: CC1=NC(=CC=C1)C2=C(N=C(N2)C(C)(C)C)C3=CC4=NC=CN=C4C=C3
How it was run: as §1

Nexturastat A = compound: CCCCN(Cc1ccc(C(=O)NO)cc1)C(=O)Nc1ccccc1 [Nexturastat A]
How it was run: as §1

vemurafenib = compound: CCCS(=O)(=O)Nc1ccc(F)c(C(=O)c2c[nH]c3ncc(-c4ccc(Cl)cc4)cc23)c1F [vemurafenib]
How it was run: as §1

[11] = compound: CCCS(=O)(=O)Nc1ccc(F)c(C(=O)c2c[nH]c3ncc(Cl)cc23)c1F
How it was run: as §1

[12] = compound: CCCc1cc(C)[nH]c(=O)c1CNC(=O)c1cc(-c2ccnc(N3CCN(C)CC3)c2)cc2c1cnn2C(C)C
How it was run: as §1

givinostat = compound: CCN(CC)Cc1ccc2cc(COC(=O)Nc3ccc(C(=O)NO)cc3)ccc2c1 [givinostat]
How it was run: as §1

barasertib = compound: CCN(CCCOc1ccc2c(Nc3cc(CC(=O)Nc4cccc(F)c4)[nH]n3)ncnc2c1)CCOP(=O)(O)O [barasertib]
How it was run: as §1

Sequence of UniProt Q9H773 (Q9H773 whole entry, looked up): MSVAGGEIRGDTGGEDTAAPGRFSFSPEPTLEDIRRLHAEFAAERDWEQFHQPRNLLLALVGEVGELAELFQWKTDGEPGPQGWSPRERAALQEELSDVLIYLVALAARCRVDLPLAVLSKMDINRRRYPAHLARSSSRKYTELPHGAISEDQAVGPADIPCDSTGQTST
Sequence of UniProt Q15369 (Q15369 whole entry, looked up): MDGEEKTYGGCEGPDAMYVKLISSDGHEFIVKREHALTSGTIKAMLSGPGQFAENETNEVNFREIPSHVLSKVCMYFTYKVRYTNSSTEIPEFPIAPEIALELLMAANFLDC
Sequence of UniProt Q6V1X1 (Q6V1X1 whole entry, looked up): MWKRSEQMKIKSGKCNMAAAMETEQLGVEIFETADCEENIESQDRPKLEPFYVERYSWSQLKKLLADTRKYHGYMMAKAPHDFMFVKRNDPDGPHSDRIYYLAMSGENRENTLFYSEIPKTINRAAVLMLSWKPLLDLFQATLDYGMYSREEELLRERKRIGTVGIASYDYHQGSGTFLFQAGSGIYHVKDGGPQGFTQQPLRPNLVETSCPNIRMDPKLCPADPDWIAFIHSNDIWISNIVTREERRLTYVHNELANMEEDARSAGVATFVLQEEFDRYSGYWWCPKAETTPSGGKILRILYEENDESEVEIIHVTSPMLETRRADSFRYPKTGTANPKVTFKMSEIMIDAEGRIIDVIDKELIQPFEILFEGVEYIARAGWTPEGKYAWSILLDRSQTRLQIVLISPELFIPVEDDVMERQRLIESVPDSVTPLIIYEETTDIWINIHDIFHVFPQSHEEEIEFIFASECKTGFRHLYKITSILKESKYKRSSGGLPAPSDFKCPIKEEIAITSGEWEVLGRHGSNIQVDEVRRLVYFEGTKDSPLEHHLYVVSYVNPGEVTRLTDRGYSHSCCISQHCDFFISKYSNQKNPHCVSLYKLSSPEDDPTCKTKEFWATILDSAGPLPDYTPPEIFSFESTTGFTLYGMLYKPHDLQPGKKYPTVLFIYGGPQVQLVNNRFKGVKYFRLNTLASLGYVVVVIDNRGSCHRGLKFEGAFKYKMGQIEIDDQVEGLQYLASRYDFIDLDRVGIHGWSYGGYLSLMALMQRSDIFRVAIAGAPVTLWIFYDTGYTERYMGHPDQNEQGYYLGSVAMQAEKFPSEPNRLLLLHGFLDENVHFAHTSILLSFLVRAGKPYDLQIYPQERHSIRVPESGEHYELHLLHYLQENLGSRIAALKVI
Sequence of UniProt Q15075 (Q15075 whole entry, looked up): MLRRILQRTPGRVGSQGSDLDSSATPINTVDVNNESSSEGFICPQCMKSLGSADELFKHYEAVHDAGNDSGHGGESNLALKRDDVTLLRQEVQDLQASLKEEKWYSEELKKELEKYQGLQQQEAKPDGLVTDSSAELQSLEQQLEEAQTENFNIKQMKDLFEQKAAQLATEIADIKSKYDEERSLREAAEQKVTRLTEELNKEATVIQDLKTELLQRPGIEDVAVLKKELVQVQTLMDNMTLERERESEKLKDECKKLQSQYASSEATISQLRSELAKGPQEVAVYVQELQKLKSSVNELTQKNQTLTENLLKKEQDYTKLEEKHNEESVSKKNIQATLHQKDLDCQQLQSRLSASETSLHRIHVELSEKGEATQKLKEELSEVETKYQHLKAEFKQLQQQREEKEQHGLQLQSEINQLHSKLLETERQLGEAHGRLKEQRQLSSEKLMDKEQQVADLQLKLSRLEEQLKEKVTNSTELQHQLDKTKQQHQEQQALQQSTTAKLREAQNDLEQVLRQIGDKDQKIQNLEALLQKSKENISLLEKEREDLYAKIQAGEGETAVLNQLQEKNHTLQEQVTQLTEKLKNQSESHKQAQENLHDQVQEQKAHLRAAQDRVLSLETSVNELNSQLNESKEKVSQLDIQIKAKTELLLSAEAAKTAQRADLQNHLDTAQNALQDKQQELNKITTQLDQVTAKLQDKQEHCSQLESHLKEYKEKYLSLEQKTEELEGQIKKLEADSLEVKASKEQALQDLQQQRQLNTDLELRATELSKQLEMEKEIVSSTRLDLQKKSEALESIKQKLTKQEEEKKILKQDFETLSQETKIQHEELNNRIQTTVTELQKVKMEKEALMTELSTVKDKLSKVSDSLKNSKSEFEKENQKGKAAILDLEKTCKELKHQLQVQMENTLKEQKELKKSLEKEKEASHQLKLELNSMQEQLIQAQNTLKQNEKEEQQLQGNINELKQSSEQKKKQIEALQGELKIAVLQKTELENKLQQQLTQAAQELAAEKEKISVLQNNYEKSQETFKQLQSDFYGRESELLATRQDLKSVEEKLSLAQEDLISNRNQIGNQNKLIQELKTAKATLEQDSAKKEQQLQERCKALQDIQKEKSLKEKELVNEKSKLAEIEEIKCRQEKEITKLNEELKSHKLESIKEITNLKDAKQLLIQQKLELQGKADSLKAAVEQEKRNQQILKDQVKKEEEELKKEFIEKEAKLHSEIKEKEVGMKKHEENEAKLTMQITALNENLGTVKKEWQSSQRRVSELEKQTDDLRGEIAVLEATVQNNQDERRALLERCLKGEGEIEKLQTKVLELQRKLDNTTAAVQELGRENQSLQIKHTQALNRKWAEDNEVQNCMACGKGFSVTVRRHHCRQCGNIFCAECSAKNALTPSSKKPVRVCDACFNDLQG
Sequence of UniProt Q96FC9 (Q96FC9 whole entry, looked up): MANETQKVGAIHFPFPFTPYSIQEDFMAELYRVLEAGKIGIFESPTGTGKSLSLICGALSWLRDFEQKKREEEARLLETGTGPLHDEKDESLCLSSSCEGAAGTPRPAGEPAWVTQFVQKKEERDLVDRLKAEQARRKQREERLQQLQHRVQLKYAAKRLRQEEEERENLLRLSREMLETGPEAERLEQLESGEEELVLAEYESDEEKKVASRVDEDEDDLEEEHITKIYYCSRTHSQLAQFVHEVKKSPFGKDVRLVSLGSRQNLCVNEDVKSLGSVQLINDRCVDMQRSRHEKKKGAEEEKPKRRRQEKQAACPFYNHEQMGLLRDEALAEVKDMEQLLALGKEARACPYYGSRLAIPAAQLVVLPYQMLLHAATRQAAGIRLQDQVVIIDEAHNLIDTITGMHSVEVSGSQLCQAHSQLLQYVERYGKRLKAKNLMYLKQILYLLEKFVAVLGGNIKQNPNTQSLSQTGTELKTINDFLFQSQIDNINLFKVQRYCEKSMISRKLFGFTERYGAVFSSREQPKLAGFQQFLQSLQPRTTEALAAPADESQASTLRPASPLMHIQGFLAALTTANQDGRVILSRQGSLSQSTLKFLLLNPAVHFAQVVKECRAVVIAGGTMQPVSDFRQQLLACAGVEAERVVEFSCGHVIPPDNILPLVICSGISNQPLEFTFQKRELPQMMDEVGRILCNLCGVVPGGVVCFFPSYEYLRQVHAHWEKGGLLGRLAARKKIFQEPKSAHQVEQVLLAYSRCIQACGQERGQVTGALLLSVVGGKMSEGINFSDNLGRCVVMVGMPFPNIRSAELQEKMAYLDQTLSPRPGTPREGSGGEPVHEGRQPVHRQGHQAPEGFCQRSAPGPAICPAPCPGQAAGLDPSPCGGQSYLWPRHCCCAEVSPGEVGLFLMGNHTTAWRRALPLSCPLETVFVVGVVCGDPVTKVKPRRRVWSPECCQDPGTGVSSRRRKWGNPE
Sequence of UniProt O76075 (O76075 whole entry, looked up): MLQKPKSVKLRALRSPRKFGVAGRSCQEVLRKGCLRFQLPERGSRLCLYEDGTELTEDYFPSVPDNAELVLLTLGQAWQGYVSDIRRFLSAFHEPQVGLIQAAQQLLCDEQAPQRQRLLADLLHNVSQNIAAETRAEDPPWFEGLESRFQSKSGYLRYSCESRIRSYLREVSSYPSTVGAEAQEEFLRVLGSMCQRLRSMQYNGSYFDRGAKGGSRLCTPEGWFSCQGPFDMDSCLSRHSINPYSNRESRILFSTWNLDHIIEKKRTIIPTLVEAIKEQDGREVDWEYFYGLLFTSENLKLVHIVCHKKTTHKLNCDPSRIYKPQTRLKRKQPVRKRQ
Sequence of UniProt Q5W0V3 (Q5W0V3 whole entry, looked up): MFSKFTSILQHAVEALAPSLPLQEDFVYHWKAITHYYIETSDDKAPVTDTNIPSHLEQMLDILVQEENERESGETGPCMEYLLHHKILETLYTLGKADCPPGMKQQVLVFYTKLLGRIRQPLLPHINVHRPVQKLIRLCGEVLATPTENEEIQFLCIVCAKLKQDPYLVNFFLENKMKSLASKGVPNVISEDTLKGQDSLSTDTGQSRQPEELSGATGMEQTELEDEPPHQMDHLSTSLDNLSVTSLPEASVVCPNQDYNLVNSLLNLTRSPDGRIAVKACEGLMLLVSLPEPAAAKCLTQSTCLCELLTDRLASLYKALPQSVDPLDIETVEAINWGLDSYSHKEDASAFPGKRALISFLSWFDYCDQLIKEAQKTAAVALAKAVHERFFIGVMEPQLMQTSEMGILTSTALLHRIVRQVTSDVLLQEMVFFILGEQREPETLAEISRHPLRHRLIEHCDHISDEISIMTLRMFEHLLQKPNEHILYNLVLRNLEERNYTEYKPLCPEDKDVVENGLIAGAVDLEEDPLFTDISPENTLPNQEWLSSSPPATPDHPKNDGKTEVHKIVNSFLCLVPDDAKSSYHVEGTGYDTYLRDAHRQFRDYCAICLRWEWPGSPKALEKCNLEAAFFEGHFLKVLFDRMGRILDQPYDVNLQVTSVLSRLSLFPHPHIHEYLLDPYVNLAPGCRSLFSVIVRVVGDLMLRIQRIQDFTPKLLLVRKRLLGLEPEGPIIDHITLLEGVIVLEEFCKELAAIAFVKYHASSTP
Sequence of UniProt Q9UBQ6 (Q9UBQ6 whole entry, looked up): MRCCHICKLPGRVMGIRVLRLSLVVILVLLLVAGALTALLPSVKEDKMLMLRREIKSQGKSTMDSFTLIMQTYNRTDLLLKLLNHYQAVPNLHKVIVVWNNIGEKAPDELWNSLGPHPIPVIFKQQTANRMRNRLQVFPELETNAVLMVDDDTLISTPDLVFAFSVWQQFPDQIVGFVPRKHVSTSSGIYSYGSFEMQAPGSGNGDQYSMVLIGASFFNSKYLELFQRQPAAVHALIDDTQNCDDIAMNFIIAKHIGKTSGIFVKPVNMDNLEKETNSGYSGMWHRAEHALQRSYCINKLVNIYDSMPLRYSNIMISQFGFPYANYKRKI

| Target | log2 fold change (IRAK-1-4 Inhibitor I) | log2 fold change (ibrutinib) | log2 fold change [1] | log2 fold change (ralimetinib) | log2 fold change [2] | log2 fold change [3] | log2 fold change [4] | log2 fold change (pinometostat) | log2 fold change [5] | log2 fold change [6] | log2 fold change [7] | log2 fold change [8] | log2 fold change [9] | log2 fold change [10] | log2 fold change (Nexturastat A) | log2 fold change (vemurafenib) | log2 fold change [11] | log2 fold change [12] | log2 fold change (givinostat) | log2 fold change (barasertib) |
| --- | --- | --- | --- | --- | --- | --- | --- | --- | --- | --- | --- | --- | --- | --- | --- | --- | --- | --- | --- | --- |
| ESYT1 isoform 2 (UniProt Q9BSJ8) | -0.126 | -0.046 | -0.048 | 0 | -0.075 | -0.321 (active) | 0.053 | 0.152 | -0.018 | 0.031 | 0.117 | -0.052 | -0.007 | 0.003 | 0.045 | 0.01 | 0.048 | 0.148 | 0.116 | 0.046 |
| DDX11 (UniProt Q96FC9) | 0.152 | 0.001 | -0.119 | -0.033 | -0.003 | 0.022 | 0.09 | -0.316 | -0.02 | 0.023 | -0.04 | 0.052 | -0.035 | 0.043 | -0.011 | -0.072 | 0 | -0.006 | -0.029 | 0.125 |
| DTWD2 (UniProt Q8NBA8) | 0.094 | 0.001 | 0.009 | 0.092 | -0.07 | -0.179 | 0.003 | 0.082 | 0.031 | -0.004 | 0.019 | -0.025 | 0.197 | -0.048 | 0.009 | -0.079 | 0.043 | -0.006 | -0.139 | 0.056 |
| DDX4 (UniProt Q9NQI0) | -0.033 | -0.046 | -0.035 | -0.063 | 0.203 | 0.02 | 0.239 | 0.24 | 0.03 | 0.033 | -0.451 | 0.035 | -0.328 | -0.336 | 0.263 | -0.569 | -0.447 | 0.327 | 0.271 | -0.094 |
| EXTL2 (UniProt Q9UBQ6) | -0.018 | 0.019 | -0.073 | -0.061 | 0.062 | 0.01 | 0.041 | 0 | 0.021 | 0.12 | 0.072 | -0.003 | -0.017 | -0.003 | -0.163 | -0.002 | -0.031 | -0.043 | -0.039 | -0.053 |
| DCTPP1 (UniProt Q9H773) | 0.017 | 0.011 | 0.03 | 0.062 | -0.039 | 0.075 | -0.105 | -0.067 | 0.061 | 0.165 | 0.003 | -0.078 | 0.009 | 0.008 | 0.067 | 0.126 | -0.043 | -0.009 | -0.019 | 0.059 |
| FAM160B1 (UniProt Q5W0V3) | 0.019 | 0.012 | 0.03 | 0.005 | -0.05 | -0.285 (active) | 0.019 | -0.019 | -0.036 | -0.051 | 0.033 | 0.128 | -0.019 | 0.051 | -0.023 | 0.149 | 0.034 | 0.014 | 0.016 | 0.109 |
| EEF1D isoform 2 (UniProt P29692) | -0.038 | -0.039 | 0.012 | 0.026 | -0.006 | -0.051 | 0.029 | 0.065 | 0.002 | 0.039 | 0.039 | -0.034 | -0.012 | -0.003 | 0.029 | -0.044 | 0.049 | -0.004 | 0.038 | 0.02 |
| EEA1 (UniProt Q15075) | 0.037 | 0.002 | 0.02 | -0.068 | 0.013 | 0.025 | -0.022 | -0.041 | 0.001 | -0.004 | -0.027 | 0.009 | 0.009 | 0.011 | -0.035 | -0.024 | 0.003 | -0.036 | -0.01 | 0.009 |
| ELOC (UniProt Q15369) | 0.017 | -0.011 | -0.018 | -0.027 | -0.07 | -0.032 | -0.042 | 0.008 | 0.002 | 0.165 | 0.016 | -0.034 | 0.008 | 0.001 | -0.027 | 0.017 | 0.031 | 0 | -0.035 | 0.026 |
| ECPAS (UniProt Q5VYK3) | -0.117 | -0.09 | 0.009 | 0.082 | -0.139 | -0.094 | 0.564 (active) | 0.055 | 0.021 | 0.092 | 0.008 | -0.06 | 0.016 | 0.02 | 0.049 | 0.084 | 0.059 | 0.051 | 0.118 | 0.037 |
| DPP8 (UniProt Q6V1X1) | 0.002 | -0.001 | -0.035 | -0.046 | -0.005 | 0.059 | 0.015 | -0.018 | 0.004 | 0.12 | -0.109 | -0.026 | -0.031 | 0.021 | 0.082 | -0.056 | -0.05 | -0.176 | -0.026 | 0.014 |
| EED, A0A5F9ZI63 | -0.032 | -0.012 | -0.041 | 0.042 | 0.053 | 0.05 | 0.03 | 0.052 | -0.001 | 0.145 | 0.005 | -0.067 | -0.012 | -0.019 | 0.013 | -0.02 | 0.025 | -0.204 (active) | 0.082 | -0.038 |
| EXOC8 (UniProt Q8IYI6) | -0.094 | -0.001 | 0.014 | 0.049 | -0.128 | -0.317 (active) | -0.032 | 0.051 | 0.026 | -0.002 | 0.035 | -0.085 | 0.037 | 0.016 | -0.087 | 0.048 | 0.01 | -0.091 | 0.028 | 0.048 |
| DFFB (UniProt O76075) | -0.002 | -0.047 | 0.011 | 0.005 | -0.148 | 0.066 | 0.045 | 0.008 | -0.052 | 0.009 | -0.023 | -0.013 | 0.013 | 0.019 | -0.04 | 0.055 | 0 | -0.109 | -0.059 | 0.034 |
